This passage reports growth results from PubChem BioAssay (NCI).

Structures are written as SMILES. This is part of a sample that, as a whole, favours compounds with a hit. Of some 83,000 tested, about 20% had one in any assay.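 Step 1: grow cells in 96-well plates. Step 2: add test compound at a single concentration. Step 3: incubate 48 h. Step 4: record percent growth.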 Active and inactive are the calls of the source. The calls were made as follows: active = growth percent below 10; inactive = the rest.

The experiment concerns HL-60(TB) leukemia. Kind of experiment: NCI-60 one-dose screen, 48 h (100 = growth as untreated, 0 = no growth, -100 = all killed). To be noted: 10 µM unless noted.
`Cc1cccc(C)c1N1C(c2ccccc2)=NNC12C=CC(=O)c1c(O)cccc12` (stereo not given): the growth is 61.2% (inactive).
Under `CCCCC[C@H]1C/C=C2/C(=O)C(Cl)=C[C@@H]2C/C=C\CCCC(=O)O1` stands -9.03% (active); under `Cc1nc2ccccc2n1CC1C(=O)NC(=O)NC1=O`, 102% (inactive).
The same measure for `O=C(/C=C/c1ccc2ccccc2c1)Nc1ncc(Cc2ccccc2)s1`: 94.4% (inactive); for `Clc1ccc2c(NCCNc3nc(N4CCOCC4)nc4ccccc34)ccnc2c1`: -65.4% (active).
The same measure for `CCN(CCNc1ccc(C)c2sc3cc(Cl)ccc3c(=O)c12)CC(C)(C)O`: 81.4% (inactive); for `Cc1nc2sc(C(=O)Nc3ccccn3)c(N)c2cc1C(C)O` (stereo not given): 34.1% (inactive).
Turning to `CN(C)CCCNc1nn2c(=O)c3ccccc3nc2c2ccccc12`, the growth is 26.9% (inactive).
Under `NC(N)=N/N=C/c1ccc(Br)cc1` stands -0.0458% (active); under `N#C/C(=C\c1ccc(C#N)cc1)C(=O)c1ccccc1`, 92.7% (inactive); under `CC1=NN(c2cccc(Cl)c2)C(=O)/C1=C\c1cn(-c2nc(N3CCOCC3)nc(N3CCOCC3)n2)c2ccccc12`, 99.1% (inactive).
The same measure for `C#Cc1cccc(Nc2ncnc3ccc(NC(=O)c4ccccc4)cc23)c1`: 71.9% (inactive).
Consider `O=C(Cn1nc(-c2cccc3ccccc23)ccc1=O)NCc1cccc(Cl)c1`, for which the growth was 22.3% [50 µM] (inactive).
Under `O=C(c1ccc(F)cc1)C1CCN(CCn2c(=O)[nH]c3ccccc3c2=O)CC1` stands 97.3% (inactive).
As for `CC(C)CC(=O)C(CCc1ccccn1)C(C)C` (stereo not given), the growth is 108% (inactive).
As for `N=C(N)c1ccc(-c2ccc(-c3ccc(F)cc3)s2)cc1`, the growth was -56.1% (active).
Under `COc1cc(NC(=O)c2cc(OC)c3ccn(C)c3c2)cc2c1C[C@]1(C)CC[C@@H](O)C(C)(C)[C@H]1O2` stands 31.5% (inactive).
Under `CCCCCCCCCCCCCCCCCCOc1ccccc1CC(=O)OCC[N+]1(C)CCCCC1` stands -5.08% (active).
The same measure for `COc1cc2cc(NCc3ccc(Cl)cc3)nc(C)c2cc1OC`: 31.3% (inactive).
Regarding `CCCCC(O)c1ccccc1` (stereo not given), the growth was 99.2% (inactive).
Under `CCCCCn1c(=N)n(CC(O)COc2cccc(C)c2)c2ccccc21` (stereo not given) stands 2.51% (active); under `CC1NC(=S)NC(=O)/C1=C/c1cc(=O)oc2c1ccc1ccccc12` (stereo not given), 102% (inactive).
The same measure for `Cc1nc2cc(Nc3nc(Nc4ccc(F)cc4)nc(N4CCN(C)CC4)n3)ccc2n1Cc1ccccc1`: -56.9% (active); for `Cc1c2c(cc[n+]1Cc1ccccc1)c1ccc(OCC3CCCCC3)cc1n2CC1CCCCC1`: -53.4% (active).
Under `CN(C)C1CN(C(=O)c2cc(-c3ccc4ncnc(N5CCc6cc(F)c(Cl)cc65)c4c3)cnc2N)C1` stands -1.16% (active); under `Cc1cc(C)n(CC(=O)Nc2ccc(-c3nc4ccccc4s3)cc2)n1`, 103% (inactive).
`CN(Cc1cnc2nc(N)nc(N)c2n1)c1c(Cl)cc(C(=O)NC(CCC(=O)O)C(=O)O)cc1Cl` (stereo not given): the growth was 18.6% (inactive).
The same measure for `COc1ccc(/C=C2\SC(=O)N(CN3CCN(c4cc5c(cc4F)c(=O)c(C(=O)O)cn5C4CC4)CC3)C2=O)cc1`: 109% (inactive); for `O=c1c2ccccc2sc2c(NCCN3CCOCC3)nc3ccccc3c12`: 75.9% (inactive); for `Cc1nc2sc(C(=O)Nc3ccccc3Cl)c(N)c2cc1C(C)O` (stereo not given): 58.8% (inactive).
Regarding `O=C(O)c1c[nH]c2ccccc2c1=O`, the growth is 91.2% (inactive).
The same measure for `CCNC(=O)Nc1ncccc1OCc1ccc(F)cc1`: 95.5% (inactive); for `CC1C=CC(OC(=O)C(C)(O)CCC(O)(C(=O)OC2CC(O)C(C(C)C)CC2(C)O)C(C)C)(C(C)C)CC1` (stereo not given): -50.8% [4.63 µM] (active); for `O=C(c1ccccc1)C(c1ccccc1)N1CCOCC1` (stereo not given): 94.4% (inactive).
With `O=C1/C(=C/c2ccccc2)CN(CCC(=O)N2C/C(=C\c3ccccc3)C(=O)/C(=C/c3ccccc3)C2)C/C1=C\c1ccccc1`, the growth is 48% (inactive).
Turning to `O=C(O)c1cc(I)ccc1O`, the growth was 103% (inactive).
With `C=CC(=O)Nc1cccc(Oc2nccc(Nc3nnc(C4CC4)s3)n2)c1`, the growth is 78% (inactive).
Under `CN(C)CC1C(=O)O[C@H]2[C@H]1CC/C(COC(=O)c1cc3ccccc3[nH]1)=C\CC[C@@]1(C)O[C@@H]21` (stereo not given in full) stands -36% (active); under `O=S(=O)(O)c1cc(O)c2c(N=Nc3ccc(Nc4ccccc4)c4c(S(=O)(=O)O)cccc34)cc(S(=O)(=O)O)cc2c1`, 82.7% (inactive); under `Cc1cccc(/C=N/Nc2cc(C)c3cccc(C)c3n2)n1`, 83.1% (inactive).
